Assay [1] deals with ATP-dependent 6-phosphofructokinase (Trypanosoma brucei brucei) (UniProt O15648). Nature of the assay: qHTS Assay to Find Inhibitors of T. brucei phosphofructokinase: hit validation (AID 492961).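 Also: luminescence reports ADP formed as PFK phosphorylates fructose-6-phosphate with ATP.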 The note with it: T. brucei PFK, ADP-Glo luminescence; series mostly up to 51.4 µM. The essentials: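 ADP-Glo luminescence read-out of ADP formed by 1.25 nM PFK from 0.1 mM ATP and 0.5 mM F6P (TEA pH 8.0, 45 min, RT). Compounds titrated; activity normalized to no-enzyme and full-enzyme controls.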

The nature of assay [2]: S16 Schwann cell viability assay (CellTiter-Glo assay) (AID 624031). Also: nearly all actives have a fitted effect of over 70% in size. Also: potency is read from the fitted curve at half-maximal effect. The note with it: S16 rat Schwann cells viability, 24 h; series mostly up to 57.5 µM. The essentials: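 CellTiter-Glo ATP luminescence counter-screen in untransfected S16 rat Schwann cells, 24h compound exposure at 37 degree Celsius after overnight seeding (500-750 cells/well); response scaled between cell-free wells and DMSO (0% activity), curves classed by r2 and magnitude.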

For assay [3], the system named is 7G8. Nature of the assay: qHTS profiling for inhibitors of Plasmodium falciparum proliferation (AID 504749). Also: nearly all actives have a fitted effect of over 60% in size. Also: potency is read from the fitted curve at half-maximal effect. The note with it: P. falciparum in erythrocytes, SYBR Green DNA, 72 h; series mostly up to 28.7 µM. The essentials:
(§1)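 Infected RBCs, 0.3% parasitemia/2.5% Hct final; cpd 72 h, 37 C, 5% CO2; lysis buffer with saponin/triton/SYBR Green I, o/n RT dark; FI 485/535; norm. to artemisinin (0.29 uM) and DMSO.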

For assay [4], the system named is ATS189. The assay is described as above. The note with it: P. falciparum in erythrocytes, SYBR Green DNA, 72 h; series mostly up to 28.7 µM. The essentials: as §1
The test system of assay [5] is CP185. Described as above. The note with it: P. falciparum in erythrocytes, SYBR Green DNA, 72 h; series mostly up to 28.7 µM. The essentials:
as §1

Assay [6] deals with CP192. The assay is described as above. The note with it: P. falciparum in erythrocytes, SYBR Green DNA, 72 h; series mostly up to 28.7 µM. The essentials:
as §1

Assay [7] relates to CP201. The assay is described as above. The note with it: P. falciparum in erythrocytes, SYBR Green DNA, 72 h; series mostly up to 28.7 µM. The essentials: as §1
Assay [8] deals with CP238. Described as above. The note with it: P. falciparum in erythrocytes, SYBR Green DNA, 72 h; series mostly up to 28.7 µM. The essentials: as §1
For assay [9], the system named is CP247. The assay is described as above. The note with it: P. falciparum in erythrocytes, SYBR Green DNA, 72 h; series mostly up to 28.7 µM. The essentials: as §1
For assay [10], the system named is CP252. The assay is described as above. The note with it: P. falciparum in erythrocytes, SYBR Green DNA, 72 h; series mostly up to 28.7 µM. The essentials:
as §1

Assay [11] deals with CP265. The description is as above. The note with it: P. falciparum in erythrocytes, SYBR Green DNA, 72 h; series mostly up to 28.7 µM. The essentials: as §1
For assay [12], the system named is CP329. The description is as above. The note with it: P. falciparum in erythrocytes, SYBR Green DNA, 72 h; series mostly up to 28.7 µM. The essentials: as §1
The subject of assay [13] is DFO2036. Described as above. The note with it: P. falciparum in erythrocytes, SYBR Green DNA, 72 h; series mostly up to 28.7 µM. The essentials: as §1
Assay [14] has as its system HB3. Described as above. The note with it: P. falciparum in erythrocytes, SYBR Green DNA, 72 h; series mostly up to 28.7 µM. The essentials: as §1
The subject of assay [15] is PAD. The assay is described as above. The note with it: P. falciparum in erythrocytes, SYBR Green DNA, 72 h; series mostly up to 28.7 µM. The essentials: as §1
The test system of assay [16] is SC27B. Described as above. The note with it: P. falciparum in erythrocytes, SYBR Green DNA, 72 h; series mostly up to 28.7 µM. The essentials: as §1
Assay [17] concerns W2. The assay is described as above. The note with it: P. falciparum in erythrocytes, SYBR Green DNA, 72 h; series mostly up to 28.7 µM. The essentials: as §1
Assay [18] has as its target Pyruvate kinase (Leishmania mexicana) (UniProt Q27686). Description: qHTS Validation Assay for Inhibitors of Leishmania Mexicana Pyruvate Kinase (AID 945). The note with it: purified L. mexicana pyruvate kinase, enzyme activity, E451W mutant enzyme; series mostly up to 57.5 µM. The essentials:
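Purified LmPYK (E451W mutant, 0.2 nM) was incubated 1 h at room temperature with 0.5 mM PEP and 0.1 mM ADP in 50 mM imidazole pH 7.2, 50 mM KCl, 7 mM MgCl2; ATP formed was read by PKLight luminescence, normalized to DMSO wells.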

Assay [19] in a line: qHTS Assay for Identification of Small Molecule Agonists for Thrombopoietin (TPO) Signaling Pathway (AID 917). The note with it: TPO signaling pathway reporter cells, agonist qHTS, stimulated with TPO at its EC50; series mostly up to 38.5 µM. The essentials: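 IL-3-dependent murine pro-B Ba/F3 cells, stably transfected with human TPO receptor and GpIIb-promoter luciferase, are incubated 24 hrs at 37 C with test compound and 26 pM TPO; luciferase signal is read after 10 min at room temperature.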

Assay [20] addresses Muscarinic acetylcholine receptor M1 (Rattus norvegicus) (UniProt P08482). Description: qHTS Assay for Antagonists of Acetylcholine Muscarinic M1 Receptor: Measurement of IP-One Response (AID 944). Also: nearly all actives have a fitted effect of over 75% in size. The note with it: CHO-M1 cells, IP-One HTRF, antagonist mode; series mostly up to 46.1 µM. The essentials: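 CHO cells stably expressing rat M1, pretreated 10 min with compound, then stimulated 30 min with carbachol at EC80 (200 nM) in LiCl-containing buffer pH 7.4; IP1 accumulation read by HTRF competition (665/620 nm).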

The text below walks through data of PubChem BioAssay (NCATS).

Each structure is given as a SMILES string. Inconclusive results are not listed. Active and inactive are the calls of the source. Calls follow the shape of the dose curve; as a rule, active = well fitted curve in the direction sought with a large enough effect; inconclusive = small, poorly fitted or top-dose-only effect, or another doubt; inactive = no such curve, though single readings can be large; an effect the other way counts as inactive or inconclusive.

Chain of ATP-dependent 6-phosphofructokinase (Trypanosoma brucei brucei) (O15648 whole entry, looked up): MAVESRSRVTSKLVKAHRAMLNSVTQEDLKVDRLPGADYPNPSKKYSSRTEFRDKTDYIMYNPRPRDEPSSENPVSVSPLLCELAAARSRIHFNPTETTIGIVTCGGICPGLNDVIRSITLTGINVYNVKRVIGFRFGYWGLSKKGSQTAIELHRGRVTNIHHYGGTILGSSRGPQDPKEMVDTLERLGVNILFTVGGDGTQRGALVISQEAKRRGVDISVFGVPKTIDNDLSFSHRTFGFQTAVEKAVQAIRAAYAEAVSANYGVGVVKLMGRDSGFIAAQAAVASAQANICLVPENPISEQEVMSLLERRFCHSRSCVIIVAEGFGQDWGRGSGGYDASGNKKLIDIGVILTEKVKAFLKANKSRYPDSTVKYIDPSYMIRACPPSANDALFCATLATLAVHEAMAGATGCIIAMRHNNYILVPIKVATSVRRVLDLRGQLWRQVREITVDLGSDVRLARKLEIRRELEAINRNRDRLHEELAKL
Chain of Pyruvate kinase (Leishmania mexicana) (Q27686 2-499 E452W): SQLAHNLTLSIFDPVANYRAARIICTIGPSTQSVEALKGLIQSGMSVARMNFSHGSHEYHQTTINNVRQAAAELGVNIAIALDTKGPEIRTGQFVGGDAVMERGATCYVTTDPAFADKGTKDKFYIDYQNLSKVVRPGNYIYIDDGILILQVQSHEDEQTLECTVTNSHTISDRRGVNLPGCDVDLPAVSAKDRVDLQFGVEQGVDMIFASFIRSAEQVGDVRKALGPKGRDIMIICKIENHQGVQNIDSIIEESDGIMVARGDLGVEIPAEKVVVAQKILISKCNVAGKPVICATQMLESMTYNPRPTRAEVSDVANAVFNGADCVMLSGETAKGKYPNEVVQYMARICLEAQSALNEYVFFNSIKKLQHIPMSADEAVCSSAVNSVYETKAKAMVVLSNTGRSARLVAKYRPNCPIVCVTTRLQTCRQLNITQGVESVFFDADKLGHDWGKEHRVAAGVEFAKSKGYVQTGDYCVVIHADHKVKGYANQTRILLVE
Chain of Muscarinic acetylcholine receptor M1 (Rattus norvegicus) (P08482 whole entry, looked up): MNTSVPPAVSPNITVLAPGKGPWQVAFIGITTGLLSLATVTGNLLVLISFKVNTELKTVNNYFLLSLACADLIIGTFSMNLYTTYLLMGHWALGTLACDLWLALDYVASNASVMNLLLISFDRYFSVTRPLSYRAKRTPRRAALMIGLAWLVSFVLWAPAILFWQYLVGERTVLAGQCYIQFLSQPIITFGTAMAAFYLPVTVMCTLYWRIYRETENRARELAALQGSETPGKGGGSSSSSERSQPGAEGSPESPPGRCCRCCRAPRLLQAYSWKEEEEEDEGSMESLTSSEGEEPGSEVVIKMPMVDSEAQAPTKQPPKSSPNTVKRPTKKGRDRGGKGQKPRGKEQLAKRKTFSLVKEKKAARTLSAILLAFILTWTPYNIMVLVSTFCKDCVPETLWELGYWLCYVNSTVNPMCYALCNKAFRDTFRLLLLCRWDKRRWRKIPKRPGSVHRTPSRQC

For `CCc1ccc2c(c1)N(C[C@H](C)CN(C)C)c1ccccc1S2`, the outcome in [1] was inactive. Also, the values for the Potency in assay [2], in assay [3] and in assay [17] were 28.7 µM (active), 10 µM (active) and 7.57 µM (active), respectively. In addition, the Potency result in [4], in assay [5], in [6], in assay [7], in assay [8] and in [9] was “inactive” throughout. In addition, the Potency result in assay [10], in assay [11], in assay [12], in assay [13], in [14] and in [15] was “inactive” in each case. For the same molecule, the Potency result in assay [16] was “inactive”.
Take `OC[C@H](S)CS`: the molecule was classed as inactive in assay [1]. For the same molecule, the Potency in assay [2] is 36.1 µM (active); in assay [3] it was 0.891 µM (active); in assay [14], 2 µM (active); in assay [17], 2.39 µM (active). For the same molecule, the Potency entry in assay [4], in assay [5], in assay [6], in assay [7], in assay [8] and in assay [9] was “inactive” each time. The Potency result in assay [10], in assay [11], in assay [12], in assay [15] and in [16] was “inactive” throughout.
Turning to `CC[C@H]1C(=O)OC[C@H]1Cc1cncn1C`, the molecule was called inactive in [18].
For `O=C(O)[C@@H](S)[C@H](S)C(=O)O`, the Potency entry in assay [2] is “inactive”. For the same molecule, the Potency in assay [3] was 5.01 µM (active); in assay [5], 11.2 µM (active); in assay [6], 12 µM (active); in assay [7], 12 µM (active); in assay [8], 12.6 µM (active); in assay [9], 7.94 µM (active). Besides, the Potency in assay [10] was 10 µM (active); in assay [11], 8.91 µM (active); in assay [12], 10.7 µM (active); in assay [13], 8.91 µM (active); in [14] it was 10 µM (active); in [15], 8.91 µM (active). Besides, the Potency in assay [16] was 11.2 µM (active); in [17] it was 3.38 µM (active).
Take `Cc1nnc(SCC2=C(C(=O)O)N3C(=O)[C@@H](NC(=O)Cn4cnnn4)[C@@H]3SC2)s1`: in assay [19], the result was inactive. Besides, the Potency result in assay [20] was “inactive”.
For `N[C@H](COP(=O)(O)O)C(=O)O`, the call in assay [1] was inactive. Further, the Potency result in [2], in assay [3], in [4], in [5], in [6] and in assay [7] was “inactive” each time. In addition, the Potency result in assay [8], in [9], in assay [10], in [11], in [12] and in [13] was “inactive” each time. Further, the Potency result in [14], in assay [15], in [16] and in assay [17] was “inactive” in each case.
In the case of `CSc1nc(N)c2ncn([C@@H]3O[C@@H](COP(=O)(O)OP(=O)(O)OP(=O)(O)O)[C@@H](O)[C@H]3O)c2n1`, the outcome in [19] and in assay [18] was inactive. Further, the Potency entry in assay [20] is “inactive”.
As for `COc1cc2nc(N(C)CCCNC(=O)[C@@H]3CCCO3)nc(N)c2cc1OC`, in assay [1], the molecule was classed as inactive. In addition, the Potency entry in [2], in [3], in [4], in assay [5], in assay [6] and in [7] was “inactive” in each case. The Potency result in assay [8], in assay [9], in assay [10], in assay [11], in assay [12] and in assay [13] was “inactive” throughout. Besides, the Potency entry in assay [14], in assay [15], in assay [16] and in assay [17] was “inactive” throughout.
On to `CC(=O)N1CCN(c2ccc(OC[C@@H]3CO[C@@](Cn4ccnc4)(c4ccc(Cl)cc4Cl)O3)cc2)CC1`, for which the call in assay [1] was inactive. Besides, the Potency result in assay [2], in [4], in assay [5], in assay [6], in [7] and in [8] was “inactive” in each case. Besides, the Potency entry in [9], in [10], in assay [11], in assay [12], in [13] and in [14] was “inactive” each time. For the same molecule, the Potency result in [15], in assay [16] and in assay [17] was “inactive” in each case. Also, the Potency in assay [3] was 11.2 µM (active).
Turning to `C[N+]1(C)[C@@H]2CC(OC(=O)[C@@H](CO)c3ccccc3)C[C@@H]1[C@H]1O[C@H]12` (stereo partly drawn), the call in assay [1] was inactive. Besides, the Potency entry in assay [2], in assay [3], in assay [4], in assay [5], in assay [6] and in assay [7] was “inactive” each time. Also, the Potency entry in [8], in assay [9], in assay [10], in assay [11], in assay [12] and in [13] was “inactive” in each case. The Potency entry in [14], in assay [15], in assay [16] and in assay [17] was “inactive” throughout.
In the case of `Oc1ccc([C@@H]2CNCCc3c2cc(O)c(O)c3Cl)cc1`, the result in assay [18] was inactive.
Consider `CN1[C@@H]2CC[C@H]1CC(OC(=O)[C@@H](CO)c1ccccc1)C2` (stereo partly drawn), for which the outcome in [19] and in assay [18] was inactive.
On to `CN1CCc2cc(Cl)c(O)cc2[C@H](c2ccccc2)C1`, for which, in [20], the Potency entry was “inactive”. In addition, the molecule was called inactive in assay [18].
For `OC[C@@H]1NC[C@@H](O)[C@H]1O`, the call in assay [19] was inactive.
In the case of `CCCCCCCCCC[Si](C)(C)CCC(=O)N[C@@H](Cc1ccc(C)cc1)c1ccccc1`, in assay [20], the Potency entry is “inactive”. For the same molecule, the outcome in assay [18] was inactive.
In the case of `C[C@H]1CN(S(=O)(=O)c2cccc3cnccc23)CCN1`, the Potency entry in assay [20] is “inactive”. For the same molecule, the molecule was called inactive in assay [18].
For `CC(C)[C@@H]1NC(=O)[C@H](CCCCN)NC(=O)[C@H](Cc2c[nH]c3ccccc23)NC(=O)[C@H](Cc2ccc(O)cc2)NC(=O)[C@H](C)N(C)C(=O)[C@H](Cc2ccccc2)NC1=O`, in [19], the call was inactive.
On to `C#C[C@H](N)CCC(=O)O`, for which the outcome in assay [19] was inactive.
Consider `CC(C)C[C@H](NC(=O)[C@@H](O)[C@@H](N)Cc1ccccc1)C(=O)O`, for which the outcome in assay [19] was inactive. Further, the Potency entry in assay [20] is “inactive”.
Take `Cc1ccccc1N1CCN(S(=O)(=O)C[C@@]23CC[C@H](C[C@H]2NC(=O)[C@@H](N)CCS(C)(=O)=O)C3(C)C)CC1`: the result in [19] was inactive. Also, the Potency result in assay [20] was “inactive”.
